Screening data: PubChem, National Center for Advancing Translational Sciences (NCATS)
A selection: hits, their analogues and other compounds. The true share with any hit is near 14%.
Shiga inhibitor – Shiga toxin inhibition; Vero cells, Shiga toxin protein synthesis inhibition reporter; inhibition, % at 38.7 µM; actives 9.2% (n = 290,000); AID 2315; in the data active means inhibition mostly above about 28%, no sharp cut-off; inactive means mostly below about 43%; further: 0% is about no effect
LmPK inhibitor – blocks Leishmania mexicana pyruvate kinase activity; purified LmPK, Kinase-Glo ATP luminescence, 1 h; AID 1721; actives 0.37% (n = 290,000); Q27686; Potency, µM (series often up to 57.5 µM), inactives show top-dose activity change, negative = inhibition, usual class: inhibitors; further: potency means the concentration at half of the fitted maximal effect; on the % scale 0 is the no-effect control and ±100 the full control effect
Target sequence (Q27686 whole entry, looked up): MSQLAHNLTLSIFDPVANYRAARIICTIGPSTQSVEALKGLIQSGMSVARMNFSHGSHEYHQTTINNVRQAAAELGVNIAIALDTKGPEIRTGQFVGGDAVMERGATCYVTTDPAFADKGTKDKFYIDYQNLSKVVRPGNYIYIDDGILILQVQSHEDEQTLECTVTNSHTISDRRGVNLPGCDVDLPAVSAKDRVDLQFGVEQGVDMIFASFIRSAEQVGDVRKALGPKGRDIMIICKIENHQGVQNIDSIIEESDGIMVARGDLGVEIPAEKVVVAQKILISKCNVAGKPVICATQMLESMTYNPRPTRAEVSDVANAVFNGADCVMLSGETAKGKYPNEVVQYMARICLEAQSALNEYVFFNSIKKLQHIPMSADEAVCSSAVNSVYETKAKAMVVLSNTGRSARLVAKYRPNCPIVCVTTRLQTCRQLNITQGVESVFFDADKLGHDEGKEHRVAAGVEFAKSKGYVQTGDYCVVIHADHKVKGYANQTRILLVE
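qHTS format; LmPK 0.1 nM; substrates PEP 0.5 mM and ADP 0.1 mM. One-hour room-temperature incubation, then coupled luciferase luminescence; 0.5 nM enzyme wells mark activation.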
FBPA Giardia inh – inhibitors of Giardia lamblia fructose-1,6-bisphosphate aldolase; A8B2U2; purified Giardia FBPA; actives 0.71% (n = 290,000); AID 2451; Potency, µM (series often up to 59.6 µM), without a hit: top-dose activity, negative = inhibition, actives largely listed as inhibitors; further: potency means the concentration at half of the fitted maximal effect; on the % scale 0 is the no-effect control and ±100 the full control effect; nearly all actives have a fitted effect of over 55% in size
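40 nM FBPA preincubated 10 min at RT with compound (up to 57.5 uM final), then substrate plus GAPDH/TPI/NAD/arsenate coupling and diaphorase/resazurin added. Fluorescence read after 20 min at RT, 525/598 nm.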
NS1 function inh – blocks influenza NS1 protein function; Potency, µM (highest dose often 46.1 µM), for the others: top-dose activity, positive = more growth; actives 0.4% (n = 270,000); calls by dose curve; further: potency means the concentration at half of the fitted maximal effect; actives are rising curves; nearly all actives have a fitted effect of over 50% in size
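In this qHTS, NS1 from influenza A is expressed in budding yeast, where it slows growth. Cells are switched from glucose to 2% galactose medium (pH 6.0, -URA), treated with compound, and growth recovery is read at OD600.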
Cycloheximide cs – affects cycloheximide protein synthesis inhibition readout, counter-screen; cell reporter, cycloheximide protein synthesis inhibition counterscreen; max response, %; actives 12% (n = 300,000); in the data active means max response mostly above about 13%, no sharp cut-off; inactive means mostly below about 14%; further: read at 38.3 µM for the half of the compounds with a filed dose; 0% is about no effect
* marks the source's active call; other numbers are inactive results; [ ] = another dose, or the depositor's remark. Unless noted, the call rests on the fitted dose curve; in most records, active means well fitted curve in the direction sought with a large enough effect; inconclusive means small, poorly fitted or top-dose-only effect, or another doubt; inactive means no such curve, though single readings can be large; an effect the other way counts as inactive or inconclusive.

CCc1nnc(NS(=O)(=O)c2ccc(Nc3ccc4nonc4c3[N+](=O)[O-])cc2)s1 was read as Shiga inhibitor -28, LmPK inhibitor -1%, FBPA Giardia inh -2%, NS1 function inh 8% and Cycloheximide cs -3.
Screening CN(C)c1ccc(-c2nc(NCc3cccnc3)c3ccccc3n2)cc1 returned FBPA Giardia inh -11%.
For O=C(c1ccco1)N1CCC(c2ccccc2)C1 (centres undefined) the results were Shiga inhibitor 79*, LmPK inhibitor -10%, FBPA Giardia inh -3%, NS1 function inh -16% and Cycloheximide cs 24*.
Screening CCCCC[C@]12Cc3cc(OC)c(OC)cc3C(O1)c1c(cc(C)n(-c3ccccc3)c1=O)O2 returned Shiga inhibitor inactive, LmPK inhibitor -6%[11.5 µM], FBPA Giardia inh -12%[12.9 µM], NS1 function inh 14% and Cycloheximide cs 1.
Screening CC(C)c1ccc(OCc2nnc(SCC(=O)N3CCCCC3)o2)cc1 returned Shiga inhibitor 27, LmPK inhibitor 2%, FBPA Giardia inh -10%, NS1 function inh 2% and Cycloheximide cs 32*.
`Cc1ccc(/C=C2/SC(=O)N(CC(=O)N3CCOCC3)C2=O)s1` gave Shiga inhibitor 27, LmPK inhibitor 0%, FBPA Giardia inh 6%, NS1 function inh 12% and Cycloheximide cs -5.
For CCOc1ccc(S(=O)(=O)N(CC)CC(=O)NC2CC2)cc1 the results were Shiga inhibitor -3, LmPK inhibitor -7%, NS1 function inh 8% and Cycloheximide cs -2.
Brc1ccc(/C=N/Nc2nc3ccccc3o2)cc1 was read as Shiga inhibitor 57*, LmPK inhibitor 3%, FBPA Giardia inh -15%, NS1 function inh -45% and Cycloheximide cs 41*.
O=C(COC(=O)c1ccc2c(c1)C(=O)N(CCc1ccccc1)C2=O)Nc1ccc(OC(F)F)cc1 was read as Shiga inhibitor 32, LmPK inhibitor 0%, FBPA Giardia inh -1%, NS1 function inh 7% and Cycloheximide cs 6.
`CCN(CC)S(=O)(=O)c1cc(NC(=O)C2Cc3ccccc3C(=O)O2)ccc1C` (centres undefined) gave Shiga inhibitor 56*, LmPK inhibitor 2%, FBPA Giardia inh -5%, NS1 function inh -11% and Cycloheximide cs 27*.
Screening CC(=O)Nc1ccc(NC(=O)Nc2cccc(Cl)c2)cc1 returned Shiga inhibitor 50*, LmPK inhibitor -1%, FBPA Giardia inh -5%, NS1 function inh 6% and Cycloheximide cs 27*.
For COc1cccc(NC(=O)CSC2=C(C#N)C(c3ccco3)C3=C(CCCC3=O)N2)c1 (centres undefined) the results were Shiga inhibitor 92*, LmPK inhibitor 0%, FBPA Giardia inh inconclusive, NS1 function inh -4% and Cycloheximide cs 36*.
Screening COc1ccc(CNc2cc(-c3cccnc3)ncn2)c(OC)c1 returned FBPA Giardia inh -8%.
For Cc1cc(-c2nnc(CCC(=O)N3CCN(Cc4cccc(F)c4)CC3)o2)c(C)o1 the results were Shiga inhibitor 42*, LmPK inhibitor 4%, FBPA Giardia inh -3%, NS1 function inh -2% and Cycloheximide cs 19*.
`CCOc1ccc(NC(=O)Nc2ccc3nsnc3c2)cc1` gave Shiga inhibitor 32, LmPK inhibitor 2%, FBPA Giardia inh -13%, NS1 function inh -2% and Cycloheximide cs 33*.
`CN(C)/C=C/C(=O)c1cnc(-c2cccc(Cl)c2)s1` gave Shiga inhibitor 67*, LmPK inhibitor -7%, FBPA Giardia inh 0%, NS1 function inh 9% and Cycloheximide cs 25*.
For O=C(CN1C(=O)c2cccnc2Oc2ccc(Cl)cc21)NC1CCCCC1 the results were Shiga inhibitor -6, LmPK inhibitor 0%, FBPA Giardia inh 8%, NS1 function inh -16% and Cycloheximide cs -3.
For CCCCN1CCC2C=CCC(C(=O)O)C2C1=O (centres undefined) the results were Shiga inhibitor 2, FBPA Giardia inh 1% and Cycloheximide cs -7.
Screening Cc1ccc(OCC(=O)Nc2ccc3c(c2)OC(F)(F)O3)c([N+](=O)[O-])n1 returned Shiga inhibitor -7, LmPK inhibitor -3%, FBPA Giardia inh 0%, NS1 function inh -7% and Cycloheximide cs -1.
For COc1ccc(C(=O)NN=C2CCCC2)cc1OC the results were Shiga inhibitor -2, LmPK inhibitor 8%, FBPA Giardia inh -8%, NS1 function inh 0% and Cycloheximide cs -2.
Screening Cc1nonc1C(=O)N1CCCC(Nc2ccc(C(C)C)cc2)C1 (centres undefined) returned Shiga inhibitor 2, LmPK inhibitor -1%, FBPA Giardia inh -3%, NS1 function inh -14% and Cycloheximide cs 10.
